Bioassay records as filed in PubChem.
Only a selection was taken, and hits are over-represented in it overall.
AMPAR-TARP mod = modulators of GluA2-stargazin AMPA receptor complexes, primary screen, cell-based, membrane potential dye; calls only at 30 µM; HEK293 GluA2+stargazin, membrane potential dye (FDSS), glutamate EC50; hits were called plate by plate, in both directions; 40,000 compounds, 3.5% hits; Voltage-dependent calcium channel gamma-2 subunit (Mus musculus) + Glutamate receptor 2 …;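 active = any of four per-well response measures lying three or more SD from its plate-wide compound average, in either direction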
GIRK2 act = activators of NPY4-receptor-primed GIRK2 channels, summary, cell-based, HEK293, thallium flux; G protein-activated inward rectifier potassium channel 2 (Homo sapiens), P48051; HEK293 GIRK2/NPY4 cells, thallium flux fluorescence; activation (% efficacy), % for hits at 37.5 µM; 34,000 tested, under 10 active;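 active = primary screen hit, no activity in plain HEK293 cells, and in GIRK2-only cells above 5% efficacy rising with concentration; inactive = the rest, including fluorescent compounds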;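 also: efficacy is normalized control-subtracted fluorescence 15 s after thallium addition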
Target sequence (P48051 whole entry, looked up): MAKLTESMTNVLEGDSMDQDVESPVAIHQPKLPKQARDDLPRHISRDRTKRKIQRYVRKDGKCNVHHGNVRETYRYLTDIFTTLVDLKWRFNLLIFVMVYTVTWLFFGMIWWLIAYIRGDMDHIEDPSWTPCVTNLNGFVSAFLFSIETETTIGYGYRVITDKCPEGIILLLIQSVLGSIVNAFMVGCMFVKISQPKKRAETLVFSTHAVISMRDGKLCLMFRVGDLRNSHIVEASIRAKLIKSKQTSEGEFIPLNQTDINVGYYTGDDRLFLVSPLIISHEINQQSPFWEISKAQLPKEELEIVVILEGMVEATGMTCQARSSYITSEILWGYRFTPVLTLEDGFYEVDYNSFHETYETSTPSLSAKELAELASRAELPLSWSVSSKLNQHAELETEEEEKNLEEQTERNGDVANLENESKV
* hit, by the source's call; i = inactive; · = no result shown; + = active, no number.

SMILES	AMPAR-TARP mod	GIRK2 act
COc1ccc(Cn2c(SCc3nc(-c4ccc(C)cc4)no3)nc3ccsc3c2=O)cc1	i	i
Cc1nn(C2CCS(=O)(=O)C2)c2nc(-c3cccs3)cc(C(=O)Nc3ccc(F)cc3)c12 (stereo not given)	i	i
Cc1c(Cl)cccc1S(=O)(=O)NCC1CCN(c2ncccn2)CC1	i	i
CCOc1ccc2nc(N(CCN3CCOCC3)C(=O)c3ccnn3C)sc2c1	i	i
O=C(NCc1ccccc1)C(=O)NCC1CCN(Cc2ccco2)CC1	i	i
Cc1ccc(NC(=O)Cc2csc(NC(=O)c3ccc[nH]c3=O)n2)cc1Cl	i	i
O=C(c1cccs1)N1CCN(c2cc(-c3ccccc3)[nH]n2)CC1	·	i
Cc1cc(C)cc(OCC(O)CN2CCN(Cc3ccc4c(c3)OCO4)CC2)c1 (stereo not given)	i	·
CC(C)NC(=O)CCc1csc(NC(=O)c2ccccc2)n1	i	i
Cc1cc(C(=O)NC2CC(C)(C)NC(C)(C)C2)c(C)o1	i	i
O=C(CSc1nnc(-c2ccncc2)o1)N1CCCc2ccccc21	i	i
COc1cc(C(C)=O)ccc1OCC(=O)Nc1ccc(-c2cn3ccsc3n2)cc1	i	i
Cc1ccsc1C(O)CNC(=O)Cc1ccccc1Cl (stereo not given)	i	i
COc1cc(/C=C2\SC(=S)N(c3ccc(C(=O)O)c(O)c3)C2=O)ccc1O	+	·
Cc1nnc2ccc(N3CCN(S(=O)(=O)c4ccccc4Cl)CC3)nn12	+	i
CC(C)(C)OC(=O)N1CCC(Cn2c(C(F)(F)F)nc3ccccc32)CC1	+	i
Cc1cc(C)n(-c2cc(N3CCCC(C(=O)NC4CCSC4=O)C3)ncn2)n1 (stereo not given)	i	i
COc1ccc(OC)c2c1sc(=NC(=O)c1cc(C)no1)n2C	i	i
O=C(NCc1ccsc1)C1CCCCC1	+	i
O=C(Nc1ccc2c(c1)CN(C(=O)c1ccco1)CC2)c1ccc2nsnc2c1	+	i
COc1cc(-c2c(NC(=O)c3ccco3)sc3ccccc3c2=O)cc(OC)c1OC	+	i
CSCCC(C)(O)CNC(=O)c1cc2ccccc2o1 (stereo not given)	+	i
COc1ccc(NC(=O)COc2ccccc2C)cc1N1CCCC1=O	i	i
CS(=O)(=O)N1CCC2(CC1)OCCO2	i	i
Cc1cc(N(C)C)nc(NCCNC(=O)c2cnccn2)n1	+	i
SMILES	AMPAR-TARP mod	GIRK2 act
O=C(Nc1nnc(-c2ccc(Br)s2)o1)c1ccc(Cl)s1	+	i
NC(=O)c1cccc(NC(=O)c2ccoc2)c1	i	i
O=C(CSc1nc(=O)n(CC2CCCO2)c2c1CCCC2)NCc1ccc(F)cc1 (stereo not given)	i	i
Cn1nnc2c(N3CCN(CC(=O)Nc4ccc(OC(F)(F)F)cc4)CC3)ncnc21	i	i
CSc1ncccc1C(=O)N1CCC(CNC(=O)c2ccccc2Br)CC1	i	i
COC(=O)c1ccc(S(=O)(=O)N2CCN(CCn3cccn3)CC2)cc1	i	i
COc1cccc(-n2c(C)cn3c4c(=O)n(CCc5ccccc5)c(=O)n(C)c4nc23)c1	i	·
O=C(CCc1ccccc1)NCCC(O)c1ccccc1 (stereo not given)	+	i
Cc1ccc(CNC(=O)c2cc3c(=O)n4ccccc4nc3n(Cc3ccco3)c2=N)cc1	i	i
O=C(Nc1ccc(-c2cn3ccsc3n2)cc1)NC1CCCCC1	+	i
CCCCN(C(=O)c1cc2c(=O)n(C)c(=O)n(C)c2s1)c1ccccc1	+	i
COc1ccc(C)cc1S(=O)(=O)N1CCN(c2ccc(-c3ccccc3)nn2)CC1	i	i
O=C(Nc1ccc2nccnc2c1)c1csc2c1CCCC2	+	i
Cc1nc(N2CCCCC2)cc(N2CCN(C(=O)c3ncccn3)CC2)n1	i	i
O=C(CC1SC(=O)N(CC(=O)c2ccccc2)C1=O)Nc1ccc(Br)cc1 (stereo not given)	i	i
CC1CC(C)CN(Cc2nc3c(c(=O)n(C)c(=O)n3C)n2CC(=O)C(C)(C)C)C1 (stereo not given)	+	i
CNC(=O)CSc1nc(-c2ccccc2)c(NC(=O)c2ccccc2)s1	i	i
COc1ccc(C2(CNS(=O)(=O)c3cccnc3)CCCC2)cc1	i	i
Cc1cc(C)n(-c2cc(N3CCCC(C(=O)NCc4ccc5c(c4)OCO5)C3)ncn2)n1 (stereo not given)	i	i
COc1ccc(-c2ccc(N3CCN(C(=O)C4CCCCC4)CC3)nn2)cc1OC	i	i
O=C(NCc1cccs1)NCC(O)c1ccc(C(F)(F)F)cc1 (stereo not given)	i	·
COCCNC(=O)C(=O)NCc1ccccn1	i	·
Cc1ccc(-c2c(C)nn3c(NCCN4CCOCC4)cc(C)nc23)cc1	i	i
COc1ccc(NC(=O)c2ccc3c(=O)n4c(nc3c2)SCC4)cc1OC	i	i
CN(Cc1ccccc1)C(=O)C(=O)c1cn(CC(=O)N2CCOCC2)c2ccccc12	i	·
SMILES	AMPAR-TARP mod	GIRK2 act
COc1ccccc1-c1cnn2c(N3CCCCC3)cc(C)nc12	i	i
COc1ccc(SCCCC(=O)Nc2c3c(nn2C)CCC3)cc1	i	i
CC(=O)NS(=O)(=O)c1ccc(NC(=O)c2csc(-c3cnccn3)n2)cc1	+	i
Nc1nc(SCC(=O)Nc2ccccc2)ncc1S(=O)(=O)c1ccc(Cl)s1	+	i
O=C(c1cc(Cl)ccc1Cl)N(Cc1ccccn1)Cc1ccco1	·	i
COc1ccc(CCNC(=O)CC2CCCCN2S(=O)(=O)c2ccc(OC)cc2)cc1 (stereo not given)	i	·
CCOC(=O)c1ccc(NC(=O)N(C)C)cc1	i	·
CCOC(=O)c1ccccc1NC(=O)CN1CCCN(Cc2ccccc2Cl)S1(=O)=O	+	i
CC1CCCCN1c1ccc(N2CCN(S(=O)(=O)c3ccccc3Cl)CC2)nn1 (stereo not given)	i	i
COc1ccc(-c2c(NC(=O)c3cccs3)n(-c3ccccc3)nc(C)c2=O)cc1	i	i
COc1cc(/C=C/c2ccc3cccc(O)c3n2)ccc1O	+	·
O=C(Cn1c2c(c(=O)n(C3CCCCC3)c1=O)CCC2)NCCCN1CCOCC1	i	i
CCOc1cc(/C=C/c2ccc3cccc(O)c3n2)cc(Br)c1O	i	·
Cc1cc(C(F)F)n2ncc(C(=O)NC3CCCCCC3)c2n1	i	·
COc1cccc2sc(NC(=O)c3cc(C)nn3C)nc12	+	i
CC1CC(=O)Nc2c1c(NC(=O)c1ccc(=O)[nH]c1)nn2C (stereo not given)	i	i
COc1cc(C)c(C)cc1S(=O)(=O)NCC1CCN(c2ccccn2)CC1	i	i
O=C(NCC(O)c1ccsc1)C(=O)Nc1ccc(F)c(Cl)c1 (stereo not given)	i	i
Cc1cc(N2CCOCC2)nc(N2CCN(C(=O)Cc3cccs3)CC2)n1	+	i
Cn1c(=O)c2cc(C(=O)NCCCN3CCCC3=O)sc2n(C)c1=O	+	i
CCOC(=O)c1c(NC(=O)c2ccc(S(=O)(=O)N(C)C3CC3)cc2)sc2c1CCN(CC)C2	+	i
Cc1nc(Nc2ccc(NC(=O)Nc3cccc(C)c3C)cc2)cc(-n2ccnc2)n1	i	i
